27 compounds from the supplement of paper PMC10037445 can be followed below.

The full ranking holds about 2,900 compounds; the median of “NF-kB SEAP reporter activity, fold change vs agonist alone” is about 0.99, and the highest 2% start at about 2.6. The list comes from a sample in which the highest values are over-represented; it also holds similar structures and randomly drawn compounds.

Experiment [1] concerns RAW-Dual. Briefly: NF-kB SEAP reporter activity, fold change vs agonist alone; cytotoxicity flag (confluency mask): not cytotoxic; higher = enhanced NF-kB activity. In short, it runs like this:
(§1)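 RAW-Dual macrophages were seeded in DMEM at 50,000 cells/well in 384-well plates, given 50 nL of library stock by pin tool, and given a PRR agonist 1 h later. Plates were held at 37 °C, 5% CO2 for 20 hours, after which supernatant was read for IRF by QuantiLuc luminescence and for NF-κB by QuantiBlue absorbance at 620 nm. Reporter activity is expressed as fold change over wells that received agonist alone. A well was called cytotoxic when IncuCyte confluency fell below 70% of agonist controls in both mask sets.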

The test system of experiment [2] is RAW-Dual. Briefly: NF-kB SEAP reporter activity, fold change vs agonist alone; higher = enhanced NF-kB activity. In short, it runs like this: as §1
Experiment [3] has as its system RAW-Dual. The experiment is described as follows: NF-kB SEAP reporter activity, fold change vs agonist alone; cytotoxicity flag (confluency mask): cytotoxic (confluency <70% of control); higher = enhanced NF-kB activity. Put shortly:
as §1

The mark [4] stands for this setting: agonist: ODN 1826 (TLR9) 0.5 ug/mL.
Where [5] appears, read: agonist: Pam2CSK4 (TLR2/6) 0.1 ug/mL.
The mark [6] stands for this setting: agonist: Pam3CSK4 (TLR2/1) 0.1 ug/mL.
Setting [7] is: library stock concentration (final ~1000-fold dilution): 10 mM, cytotoxicity flag (confluency mask): not cytotoxic, agonist: Imiquimod (TLR7) […].
Where [8] appears, read: library stock concentration (final ~1000-fold dilution): 10 mM, cytotoxicity flag (confluency mask): not cytotoxic, agonist: MPLA (TLR4) […].
Where [9] appears, read: library stock concentration (final ~1000-fold dilution): 10 mM, cytotoxicity flag (confluency mask): cytotoxic (confluency <70% of control), agonist: Imiquimod (TLR7) […].
Setting [10] is: library stock concentration (final ~1000-fold dilution): 10 mM, cytotoxicity flag (confluency mask): cytotoxic (confluency <70% of control), agonist: MPLA (TLR4) […].

For `CC(=O)OC1(C(C)=O)CCC2C3C=C(C)C4=CC(=O)CCC4(C)C3CCC21C` (configuration not stated) (library stock concentration (final ~1000-fold dilution): 10 mM), the “NF-kB SEAP reporter activity” value with RAW-Dual [1] (agonist: LPS (TLR4) 0.1 ug/mL) stood at 0.908; with RAW-Dual [1] (setting [4]), 1.22; with RAW-Dual [1] (setting [5]) it was 1.13; in the experiment with RAW-Dual [1] (setting [6]) it was 1.27.
In the case of `CC(=O)OC1(C(C)=O)CCC2C3C=C(C)C4=CC(=O)CCC4(C)C3CCC21C` (configuration not stated), the results for the “NF-kB SEAP reporter activity” value with RAW-Dual [2] (setting [7]) and in the experiment on RAW-Dual [2] (setting [8]) were 1.21 and 1.14, respectively.
As for `O=C(NC1=CC(=O)[C@@H]2O[C@@H]2[C@@H]1O)c1ccccc1O`, the “NF-kB SEAP reporter activity” value with RAW-Dual [2] (setting [7]) amounted to 0.849; in the experiment on RAW-Dual [2] (setting [8]), 0.949.
Turning to `O=C(NC1=CC(=O)[C@@H]2O[C@@H]2[C@@H]1O)c1ccccc1O` (library stock concentration (final ~1000-fold dilution): 10 mM), the “NF-kB SEAP reporter activity” value in the experiment on RAW-Dual [1] (agonist: LPS (TLR4) 0.1 ug/mL) came out at 0.954; in the experiment with RAW-Dual [1] (setting [4]), 0.718; in the experiment with RAW-Dual [1] (setting [5]), 0.356; with RAW-Dual [1] (setting [6]) it was 0.314.
Take `CS(=O)(=O)O.O=C(OC1CC2CC3CC(C1)N2CC3=O)c1c[nH]c2ccccc12` (configuration not stated): the figures for the “NF-kB SEAP reporter activity” value with RAW-Dual [2] (setting [7]) and with RAW-Dual [2] (setting [8]) were 0.712 and 0.75, respectively.
Regarding `CS(=O)(=O)O.O=C(OC1CC2CC3CC(C1)N2CC3=O)c1c[nH]c2ccccc12` (configuration not stated) (library stock concentration (final ~1000-fold dilution): 10 mM), the “NF-kB SEAP reporter activity” value in the experiment with RAW-Dual [1] (agonist: LPS (TLR4) 0.1 ug/mL) was 0.646; with RAW-Dual [1] (setting [4]), 0.571; with RAW-Dual [1] (setting [5]), 0.906; with RAW-Dual [1] (setting [6]) it was 0.497.
Regarding `CCNC(=O)C#Cc1ccc2c(c1)NC(=O)/C2=C(\Nc1ccc(CN(C)C)cc1)c1ccccc1`, the “NF-kB SEAP reporter activity” value with RAW-Dual [2] (setting [9]) is 0.134; in the experiment on RAW-Dual [2] (setting [10]), 0.297.
Regarding `CCNC(=O)C#Cc1ccc2c(c1)NC(=O)/C2=C(\Nc1ccc(CN(C)C)cc1)c1ccccc1` (library stock concentration (final ~1000-fold dilution): 10 mM), the “NF-kB SEAP reporter activity” value in the experiment with RAW-Dual [3] (agonist: LPS (TLR4) 0.1 ug/mL) is 0.241; with RAW-Dual [3] (setting [4]), 0.173; with RAW-Dual [3] (setting [5]), 0.074; in the experiment on RAW-Dual [3] (setting [6]), 0.121.
As for `C=CC(=O)Nc1cccc(Sc2nc(Nc3ccc(N4CCN(C)CC4)cc3)ncc2Cl)c1` (library stock concentration (final ~1000-fold dilution): 10 mM), the “NF-kB SEAP reporter activity” value worked out at 0.254 in the experiment with RAW-Dual [1] (agonist: LPS (TLR4) 0.1 ug/mL), 0.205 in the experiment on RAW-Dual [1] (setting [4]), 0.0814 in the experiment with RAW-Dual [1] (setting [5]) and 0.268 in the experiment with RAW-Dual [1] (setting [6]).
As for `C=CC(=O)Nc1cccc(Nc2nc(Nc3ccc(OCCOC)cc3)ncc2F)c1`, the “NF-kB SEAP reporter activity” value was found to be 1.11 with RAW-Dual [2] (setting [7]) and 1.69 with RAW-Dual [2] (setting [8]).
For `CCN(CC)CCOc1ccc(Nc2ncc3cc(-c4c(Cl)cccc4Cl)c(=O)n(C)c3n2)cc1`, the figures for the “NF-kB SEAP reporter activity” value in the experiment with RAW-Dual [2] (setting [9]) and with RAW-Dual [2] (setting [10]) were 0.492 and 0.332, respectively.
Turning to `Cc1cnc(Nc2ccc(N3CCN(C)CC3)cc2)nc1Nc1cccc(S(=O)(=O)NC(C)(C)C)c1`, the “NF-kB SEAP reporter activity” value in the experiment with RAW-Dual [2] (setting [7]) is 1.01; in the experiment on RAW-Dual [2] (setting [8]), 0.945.
`C=CC(=O)Nc1cccc(Nc2nc(Nc3ccc(OCCOC)cc3)ncc2F)c1` (library stock concentration (final ~1000-fold dilution): 10 mM): the “NF-kB SEAP reporter activity” value with RAW-Dual [1] (agonist: LPS (TLR4) 0.1 ug/mL) is 1.12; in the experiment on RAW-Dual [1] (setting [4]), 0.8; in the experiment on RAW-Dual [1] (setting [5]), 0.545; in the experiment on RAW-Dual [1] (setting [6]), 0.672.
Take `CCN(CC)CCOc1ccc(Nc2ncc3cc(-c4c(Cl)cccc4Cl)c(=O)n(C)c3n2)cc1` (library stock concentration (final ~1000-fold dilution): 10 mM): the “NF-kB SEAP reporter activity” value in the experiment on RAW-Dual [3] (agonist: LPS (TLR4) 0.1 ug/mL) was 0.238; in the experiment with RAW-Dual [3] (setting [4]), 0.236; in the experiment on RAW-Dual [3] (setting [5]), 0.0747; with RAW-Dual [3] (setting [6]), 0.145.
Take `Cc1cnc(Nc2ccc(OCCN3CCCC3)cc2)nc1Nc1cccc(S(=O)(=O)NC(C)(C)C)c1`: the “NF-kB SEAP reporter activity” value turned out to be 3.13 in the experiment with RAW-Dual [2] (setting [9]) and 2.73 in the experiment with RAW-Dual [2] (setting [10]).
Consider `Cc1cnc(Nc2ccc(OCCN3CCCC3)cc2)nc1Nc1cccc(S(=O)(=O)NC(C)(C)C)c1` (library stock concentration (final ~1000-fold dilution): 10 mM), for which the “NF-kB SEAP reporter activity” value was 4.34 in the experiment with RAW-Dual [3] (agonist: LPS (TLR4) 0.1 ug/mL), 1.22 in the experiment on RAW-Dual [3] (setting [4]), 2.05 in the experiment with RAW-Dual [3] (setting [5]) and 3.55 in the experiment on RAW-Dual [3] (setting [6]).
For the compound `C=CCn1c(=O)c2cnc(Nc3ccc(N4CCN(C)CC4)cc3)nc2n1-c1cccc(C(C)(C)O)n1` (library stock concentration (final ~1000-fold dilution): 10 mM), the “NF-kB SEAP reporter activity” value turned out to be 0.933 with RAW-Dual [3] (agonist: LPS (TLR4) 0.1 ug/mL), 0.203 in the experiment with RAW-Dual [3] (setting [4]), 0.914 with RAW-Dual [3] (setting [5]) and 1.07 in the experiment with RAW-Dual [3] (setting [6]).
As to `C=CCn1c(=O)c2cnc(Nc3ccc(N4CCN(C)CC4)cc3)nc2n1-c1cccc(C(C)(C)O)n1`, the entries for the “NF-kB SEAP reporter activity” value in the experiment on RAW-Dual [2] (setting [9]) and with RAW-Dual [2] (setting [10]) were 1.14 and 0.798, respectively.
As for `C=CC(=O)Nc1cccc(Sc2nc(Nc3ccc(N4CCN(C)CC4)cc3)ncc2Cl)c1`, the “NF-kB SEAP reporter activity” value amounted to 0.33 with RAW-Dual [2] (setting [7]) and 0.408 in the experiment on RAW-Dual [2] (setting [8]).
For `Cc1cnc(Nc2ccc(N3CCN(C)CC3)cc2)nc1Nc1cccc(S(=O)(=O)NC(C)(C)C)c1` (library stock concentration (final ~1000-fold dilution): 10 mM), the “NF-kB SEAP reporter activity” value was determined as 7 in the experiment with RAW-Dual [1] (agonist: LPS (TLR4) 0.1 ug/mL), 0.913 in the experiment on RAW-Dual [1] (setting [4]), 2.15 in the experiment with RAW-Dual [1] (setting [5]) and 0.84 in the experiment with RAW-Dual [1] (setting [6]).
In the case of `c1ccc(C(c2ccccc2)N2CCN(Cc3ccc4c(c3)OCO4)CC2)cc1`, the results for the “NF-kB SEAP reporter activity” value with RAW-Dual [2] (setting [7]) and with RAW-Dual [2] (setting [8]) were 1.19 and 0.686, respectively.
As for `c1ccc(C(c2ccccc2)N2CCN(Cc3ccc4c(c3)OCO4)CC2)cc1` (library stock concentration (final ~1000-fold dilution): 10 mM), the “NF-kB SEAP reporter activity” value in the experiment with RAW-Dual [1] (agonist: LPS (TLR4) 0.1 ug/mL) worked out at 0.717; in the experiment with RAW-Dual [1] (setting [4]) it was 0.728; in the experiment with RAW-Dual [1] (setting [5]), 1.38; with RAW-Dual [1] (setting [6]) it was 0.699.
Turning to `O=c1ncnc2[nH][nH]cc1-2` (library stock concentration (final ~1000-fold dilution): 10 mM), the “NF-kB SEAP reporter activity” value with RAW-Dual [1] (agonist: LPS (TLR4) 0.1 ug/mL) stood at 0.941; in the experiment with RAW-Dual [1] (setting [4]) it was 1.03; in the experiment with RAW-Dual [1] (setting [5]), 1.06; in the experiment on RAW-Dual [1] (setting [6]), 1.16.
Take `O=c1ncnc2[nH][nH]cc1-2`: the “NF-kB SEAP reporter activity” value with RAW-Dual [2] (setting [7]) was 0.925; in the experiment on RAW-Dual [2] (setting [8]), 1.08.
Regarding `C=C(C)C1CCC2(C)CCC3(C)C(CCC4C5(C)CCC(O)C(C)(C)C5CCC43C)C12` (configuration not stated) (library stock concentration (final ~1000-fold dilution): 2 mM), the “NF-kB SEAP reporter activity” value in the experiment on RAW-Dual [1] (agonist: LPS (TLR4) 0.1 ug/mL) came to 1.25; in the experiment with RAW-Dual [1] (setting [4]), 0.949; in the experiment with RAW-Dual [1] (setting [5]) it was 1.06; in the experiment with RAW-Dual [1] (setting [6]), 0.917.
In the case of `C=C(C)C1CCC2(C)CCC3(C)C(CCC4C5(C)CCC(O)C(C)(C)C5CCC43C)C12` (configuration not stated), the “NF-kB SEAP reporter activity” value stood at 1 with RAW-Dual [2] (library stock concentration (final ~1000-fold dilution): 2 mM, cytotoxicity flag (confluency mask): not cytotoxic, agonist: Imiquimod (TLR7) […]) and 1.05 in the experiment with RAW-Dual [2] (library stock concentration (final ~1000-fold dilution): 2 mM, cytotoxicity flag (confluency mask): not cytotoxic, agonist: MPLA (TLR4) […]).
With `CC(C)COCC(CN(Cc1ccccc1)c1ccccc1)N1CCCC1.Cl.O` (configuration not stated) (library stock concentration (final ~1000-fold dilution): 10 mM), the “NF-kB SEAP reporter activity” value in the experiment on RAW-Dual [3] (agonist: LPS (TLR4) 0.1 ug/mL) stood at 0.71; with RAW-Dual [3] (setting [4]), 1.2; in the experiment with RAW-Dual [3] (setting [5]), 0.673; in the experiment with RAW-Dual [3] (setting [6]) it was 1.09.
